# From ChEMBL document CHEMBL2218924, “A broad activity screen in support of a chemogenomic map for kinase signalling research and drug discovery” (Biochem J, 2013)
# Legend:
# [1] = biological target: T1, Aurora kinase C (Homo sapiens) (UniProt Q9UQB9); conditions: at 1 µM
# T1 sequence (whole entry): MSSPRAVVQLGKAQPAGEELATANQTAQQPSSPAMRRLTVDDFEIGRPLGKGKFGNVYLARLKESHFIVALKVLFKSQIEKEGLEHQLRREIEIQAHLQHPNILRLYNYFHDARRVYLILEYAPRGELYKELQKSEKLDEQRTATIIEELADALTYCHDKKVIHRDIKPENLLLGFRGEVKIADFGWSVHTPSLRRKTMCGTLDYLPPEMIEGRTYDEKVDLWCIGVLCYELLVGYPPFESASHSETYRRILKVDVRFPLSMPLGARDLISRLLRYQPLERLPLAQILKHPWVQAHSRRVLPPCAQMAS
# [2] = biological target: T1, Aurora kinase C (Homo sapiens); conditions: at 10 µM
# [3] = biological target: Tyrosine-protein kinase receptor UFO (Homo sapiens) (UniProt P30530); conditions: at 1 µM
# [4] = biological target: Tyrosine-protein kinase receptor UFO (Homo sapiens) (UniProt P30530); conditions: at 10 µM
# [5] = biological target: Protein-tyrosine kinase 6 (Homo sapiens) (UniProt Q13882); conditions: at 1 µM
# [6] = biological target: Protein-tyrosine kinase 6 (Homo sapiens) (UniProt Q13882); conditions: at 10 µM
# [7] = biological target: Tyrosine-protein kinase BTK (Homo sapiens) (UniProt Q06187); conditions: at 1 µM
# [8] = biological target: Tyrosine-protein kinase BTK (Homo sapiens) (UniProt Q06187); conditions: at 10 µM
# [9] = biological target: Tyrosine-protein kinase Blk (Homo sapiens) (UniProt P51451); conditions: at 1 µM
# [10] = biological target: Tyrosine-protein kinase Blk (Homo sapiens) (UniProt P51451); conditions: at 10 µM
# Chain of Tyrosine-protein kinase receptor UFO (Homo sapiens) (P30530 whole entry): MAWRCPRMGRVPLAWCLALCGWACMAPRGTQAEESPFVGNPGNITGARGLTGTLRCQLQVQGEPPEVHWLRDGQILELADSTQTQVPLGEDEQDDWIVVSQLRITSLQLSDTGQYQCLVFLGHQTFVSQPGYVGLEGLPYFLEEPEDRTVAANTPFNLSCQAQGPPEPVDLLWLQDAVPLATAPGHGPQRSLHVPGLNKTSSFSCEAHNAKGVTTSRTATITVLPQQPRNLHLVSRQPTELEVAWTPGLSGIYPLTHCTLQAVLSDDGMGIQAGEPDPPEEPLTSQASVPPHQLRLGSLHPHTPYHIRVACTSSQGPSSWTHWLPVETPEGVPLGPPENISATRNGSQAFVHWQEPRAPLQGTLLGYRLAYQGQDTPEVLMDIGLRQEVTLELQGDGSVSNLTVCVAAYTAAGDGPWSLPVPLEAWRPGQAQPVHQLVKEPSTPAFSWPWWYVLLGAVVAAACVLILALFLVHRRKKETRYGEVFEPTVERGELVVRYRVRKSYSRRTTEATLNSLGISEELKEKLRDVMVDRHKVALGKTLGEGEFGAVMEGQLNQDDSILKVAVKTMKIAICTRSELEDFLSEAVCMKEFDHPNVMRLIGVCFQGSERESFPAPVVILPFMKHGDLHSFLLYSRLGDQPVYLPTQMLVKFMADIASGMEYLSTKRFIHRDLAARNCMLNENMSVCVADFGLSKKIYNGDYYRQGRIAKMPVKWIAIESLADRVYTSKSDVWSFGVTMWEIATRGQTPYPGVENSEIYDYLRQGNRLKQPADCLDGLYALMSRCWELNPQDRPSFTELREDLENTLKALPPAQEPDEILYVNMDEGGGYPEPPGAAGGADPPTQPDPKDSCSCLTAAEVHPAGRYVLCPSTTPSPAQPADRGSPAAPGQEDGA
# Chain of Tyrosine-protein kinase Blk (Homo sapiens) (P51451 2-505 limits assumed): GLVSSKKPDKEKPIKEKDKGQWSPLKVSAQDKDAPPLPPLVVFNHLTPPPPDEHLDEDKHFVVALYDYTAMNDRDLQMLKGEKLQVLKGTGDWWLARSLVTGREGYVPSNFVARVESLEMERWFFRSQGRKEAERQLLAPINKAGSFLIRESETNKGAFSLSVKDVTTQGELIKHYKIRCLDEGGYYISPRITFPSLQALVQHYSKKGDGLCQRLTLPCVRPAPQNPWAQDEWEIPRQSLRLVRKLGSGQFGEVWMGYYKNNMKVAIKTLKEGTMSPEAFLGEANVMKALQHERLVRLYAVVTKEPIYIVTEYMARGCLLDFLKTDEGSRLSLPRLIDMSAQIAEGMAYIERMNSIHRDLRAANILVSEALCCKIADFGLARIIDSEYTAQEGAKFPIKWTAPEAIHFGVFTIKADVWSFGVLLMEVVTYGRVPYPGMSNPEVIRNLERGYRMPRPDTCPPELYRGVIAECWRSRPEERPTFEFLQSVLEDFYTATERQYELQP
# Chain of Protein-tyrosine kinase 6 (Homo sapiens) (Q13882 whole entry, looked up): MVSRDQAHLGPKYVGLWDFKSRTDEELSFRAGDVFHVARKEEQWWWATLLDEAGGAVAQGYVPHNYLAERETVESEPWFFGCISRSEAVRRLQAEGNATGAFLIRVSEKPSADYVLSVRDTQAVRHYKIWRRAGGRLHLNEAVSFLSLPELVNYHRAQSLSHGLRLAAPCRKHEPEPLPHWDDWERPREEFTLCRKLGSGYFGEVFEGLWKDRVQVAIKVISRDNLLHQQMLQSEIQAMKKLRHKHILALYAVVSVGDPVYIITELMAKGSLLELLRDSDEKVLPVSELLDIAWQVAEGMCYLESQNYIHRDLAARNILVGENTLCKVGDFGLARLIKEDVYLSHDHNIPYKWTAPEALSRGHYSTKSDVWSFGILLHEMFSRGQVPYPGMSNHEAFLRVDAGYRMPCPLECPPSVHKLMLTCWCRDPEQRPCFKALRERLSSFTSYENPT
# Chain of Tyrosine-protein kinase BTK (Homo sapiens) (Q06187 whole entry): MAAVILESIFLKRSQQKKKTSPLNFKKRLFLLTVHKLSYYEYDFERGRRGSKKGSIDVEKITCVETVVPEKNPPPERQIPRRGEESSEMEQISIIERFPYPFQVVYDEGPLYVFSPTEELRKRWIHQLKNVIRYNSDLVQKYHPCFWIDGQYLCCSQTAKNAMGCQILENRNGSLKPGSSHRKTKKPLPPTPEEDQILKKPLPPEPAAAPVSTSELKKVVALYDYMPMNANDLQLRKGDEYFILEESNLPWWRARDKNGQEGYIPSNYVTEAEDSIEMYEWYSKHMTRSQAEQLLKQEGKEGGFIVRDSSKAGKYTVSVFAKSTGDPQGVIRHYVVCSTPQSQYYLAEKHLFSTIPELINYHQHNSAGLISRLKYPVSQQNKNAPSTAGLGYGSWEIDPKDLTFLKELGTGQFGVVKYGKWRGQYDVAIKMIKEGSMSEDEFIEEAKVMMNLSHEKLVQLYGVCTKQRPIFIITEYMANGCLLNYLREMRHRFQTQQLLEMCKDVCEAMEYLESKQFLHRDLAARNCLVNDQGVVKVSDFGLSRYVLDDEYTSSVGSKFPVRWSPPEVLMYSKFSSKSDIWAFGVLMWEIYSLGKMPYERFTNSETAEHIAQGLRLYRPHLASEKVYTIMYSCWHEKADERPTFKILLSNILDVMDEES
Structure (SMILES),residual activity [1] [%],residual activity [2] [%],residual activity [3] [%],residual activity [4] [%],residual activity [5] [%],residual activity [6] [%],residual activity [7] [%],residual activity [8] [%],residual activity [9] [%],residual activity [10] [%]
C[C@@H](N)[C@H]1CC[C@H](C(=O)Nc2ccncc2)CC1,96,72,102,103,97,89,101,104,92,100
Oc1c2ccccc2c2c3c(cccc13)N=N2,9,4,50,17,95,95,88,57,97,45
O=C1Nc2ccccc2/C1=C1/Nc2ccccc2/C1=N\OCCC(O)CO (configuration not stated),43,30,12,5,56,53,12,-2,4,0
CO[C@H]1[C@@H](OC)C[C@H](C)[C@@H](OC)C2=CC(=O)C=C(NC(=O)/C(C)=C/C=C/[C@H](OC)[C@@H](OC(N)=O)/C(C)=C/[C@@H]1C)C2=O,76,90,104,77,109,106,83,101,90,78
O=C1c2ccccc2-[n+]2ccc3c([nH]c4ccccc43)c21,83,72,73,62,97,80,94,87,95,76
Oc1n[nH]c2nnc(-c3c(-c4ccccc4)nn4ccccc34)cc12,84,84,118,104,97,87,78,33,107,90
COc1cc2ncnc(Nc3ccc(Oc4ccccc4)cc3)c2cc1OC,59,59,54,25,7,4,15,2,0,0
CC(=O)O/N=C1\C(=C2\C(=O)Nc3cc(Br)ccc32)Nc2ccccc21,89,82,77,44,99,77,25,4,19,3
CC#CC(=O)Nc1cc2c(Nc3ccc(F)c(Cl)c3)ncnc2cn1,99,73,82,74,99,97,47,16,82,49
CC(=O)c1ccc(N2CCOCC2)cc1O,106,84,110,85,108,107,91,,,
COc1cc2ncnc(Nc3ccc(O)c(Br)c3)c2cc1OC,45,10,36,17,18,1,80,33,21,3
CO[C@@H]1[C@H](N(C)C(=O)c2ccccc2)C[C@H]2O[C@]1(C)n1c3ccccc3c3c4c(c5c6ccccc6n2c5c31)C(=O)NC4,62,20,14,9,98,93,60,35,7,5
CCC(=O)Nc1ccc2ncnc(Nc3cccc(Br)c3)c2c1,94,80,83,80,80,60,95,78,112,80
CN(C)c1ccc(/C=C2\C(=O)Nc3ccccc32)cc1,88,39,78,49,112,97,113,86,87,62
Oc1ccc(-c2nc(-c3ccc(F)cc3)c(-c3ccncc3)[nH]2)cc1,113,95,121,83,49,5,108,77,109,44
CCOc1cc2ncnc(Nc3cccc(Br)c3)c2cc1OCC,98,52,66,31,18,2,72,28,17,3
Nc1n[nH]c2nnc(-c3c(-c4ccccc4)nn4ccccc34)cc12,83,66,98,84,95,78,86,47,100,63

Structure (SMILES),residual activity [1] [%],residual activity [2] [%],residual activity [3] [%],residual activity [4] [%],residual activity [5] [%],residual activity [6] [%],residual activity [7] [%],residual activity [8] [%],residual activity [9] [%],residual activity [10] [%]
COc1cc2ncnc(Nc3ccc(NC(=O)c4ccccc4)cc3)c2cc1OC,44,4,99,40,35,10,90,68,20,2
COc1cc2ncnc(N3CCN(C(=O)Nc4ccc(Oc5ccccc5)cc4)CC3)c2cc1OC,71,25,71,60,98,98,92,112,100,72
Oc1ccc(Nc2nc(-c3ccc(Cl)cc3)cs2)cc1,90,92,114,80,107,102,95,84,111,86
CCN(CC)C(=O)c1ccc(Nc2nc(OCC3CCCCC3)c3nc[nH]c3n2)cc1,1,2,27,7,54,11,34,-2,20,1
CN(C)CCCn1cc(C2=C(c3c[nH]c4ccccc34)C(=O)NC2=O)c2ccccc21,109,72,70,39,110,89,89,72,65,13
O=C(Nc1cccc(Nc2cc(Nc3cccc(C(F)(F)F)c3)ncn2)c1)C1CC1,90,87,102,83,94,94,99,71,97,69
O=C(Nc1cccc(Nc2nccc(Nc3cccc(C(F)(F)F)c3)n2)c1)C1CC1,69,62,79,81,40,46,53,6,77,57
O=C1NC(=O)c2cc(Nc3ccc(F)cc3)c(Nc3ccc(F)cc3)cc21,92,73,94,81,89,48,86,87,98,38
Cn1cc(/C=C2\C(=O)Nc3ccc(S(N)(=O)=O)cc32)c2ccccc21,40,39,13,27,97,101,19,5,9,3
O=[N+]([O-])c1ccc(-c2nc(-c3ccc(F)cc3)c(-c3ccncc3)[nH]2)cc1,107,92,120,106,36,31,91,56,110,98
c1ccc(-c2n[nH]cc2-c2ccnc3ccccc23)nc1,100,66,65,80,93,37,102,100,102,59
COc1ccc(OC)c2c(=S)c3ccccc3[nH]c12,78,75,96,83,104,104,96,82,111,96
O=C1NC(=O)c2c1c1c3ccccc3[nH]c1c1[nH]c3cc(Br)ccc3c21,89,59,94,80,105,100,79,68,102,85
O=C1NC(=O)/C(=C/c2ccc3c(c2)OC(F)(F)O3)S1,110,80,98,84,110,104,86,95,119,94
O=c1c2ccccc2[nH]c(=S)n1CCN1CCC(=C(c2ccc(F)cc2)c2ccc(F)cc2)CC1,110,84,103,89,112,95,90,123,101,66
COc1cccc(-c2cc(=O)c3ccccc3o2)c1N,99,94,119,111,105,105,94,100,114,103
